# From PubChem BioAssay (NCATS)
# Values joined by “and” are separate entries in the source; they are usually repeats but may differ in a detail not shown here. Equal values may be shown once. Results filed as inconclusive are left out. Where a call stands in place of a potency, no number is given. Where a structure was tested more than once in an assay, its records may differ in their call. Active and inactive are the calls of the source. Unless noted, the call rests on the fitted dose curve; in most records, active means well fitted curve in the direction sought with a large enough effect; inconclusive means small, poorly fitted or top-dose-only effect, or another doubt; inactive means no such curve, though single readings can be large; an effect the other way counts as inactive or inconclusive.
# Key:
# [1] = target: Mitogen-activated protein kinase 10 (Mus musculus) (UniProt Q61831); assay: JNK3 AlphaScreen Assay (AID 530; active means well fitted curve in either direction with a large enough effect, not every such curve was filed as active;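 further: kinase came from lysate of stimulated human HepG2 cells; signal reports phosphorylation of biotinylated GST-cJun 1-79 at Ser73 with 10 µM ATP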)
# Summary of the method: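 qHTS format: compounds tested as titrations against IL-1beta/TNF-alpha-activated HepG2 lysate JNK3 with biotin-GST-cJun substrate and 10 uM ATP at room temperature. Loss of anti-phospho-cJun AlphaScreen signal indicates inhibition.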
# [2] = Cell Viability - Renal Proximal Tubule (AID 545); conditions: renal proximal tubule cells viability, primary cells of rat origin; activity change, negative = cytotoxicity: at 91.7 µM (top of the series); further: nearly all actives have a fitted effect of over 40% in size
# Summary of the method: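 Rat renal proximal tubule primary cells, 1000/well, exposed to compounds for 40 hr at 37 °C in complete medium; cellular ATP read by CellTiter-Glo luminescence. AC50 from concentration-response fitted with standard Hill equation.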
# [3] = target: Glucocorticoid receptor (Homo sapiens) (UniProt P04150); assay: qHTS assay for small molecule antagonists of glucocorticoid receptor signaling (AID 588533; active means well fitted inhibition curve with a large enough effect in the signal ratio, with a control signal flat, not every such curve was filed as active; the % refers to the signal ratio)
# Summary of the method: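 Antagonist-mode qHTS: compound titrations added to GRE-bla HeLa cells, then dexamethasone 2 nM final; 18 h, 37 C. CCF4 FRET fluorescence normalized to dexamethasone and DMSO; IC50 from Hill fit.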
# [4] = qHTS assay for small molecule antagonists of peroxisome proliferator-activated receptor delta signaling (AID 588535); conditions: HEK293T PPARd-UAS-bla, beta-lactamase FRET ratio, 18 h; 460 nm channel;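 further: cells co-treated with a PPAR-delta agonist as stimulator during compound exposure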
# Summary of the method: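 Cells were seeded at 4000 per well in assay medium containing 2% charcoal/dextran FBS and held 5 hrs at 37 C. Compounds were then added for 18 hrs. CCF4 substrate was applied for 2 hrs at room temperature before fluorescence reading.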
# [5] = target: Peroxisome proliferator-activated receptor gamma (Homo sapiens) (UniProt P37231); assay: qHTS assay for small molecule agonists of peroxisome proliferator-activated receptor gamma signaling (AID 588536; active means well fitted curve in the direction sought with a large enough effect in the signal ratio, with a control signal flat, not every such curve was filed as active; the % refers to the signal ratio)
# Summary of the method: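 Test agents, titrated, stimulated HEK293 UAS-bla cells overnight (16 h, 37 C). Substrate CCF4 was then added for two hours at room temperature before fluorescence reading.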
# [6] = target: Peroxisome proliferator-activated receptor gamma (Homo sapiens) (UniProt P37231); assay: qHTS assay for small molecule antagonists of peroxisome proliferator-activated receptor gamma signaling (AID 588537; active means well fitted inhibition curve with a large enough effect in the signal ratio, with a control signal flat, not every such curve was filed as active; the % refers to the signal ratio;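 further: reporter cells co-stimulated with 50 nM rosiglitazone agonist during compound treatment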)
# Summary of the method: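 Step one: plate 3000 HEK293 UAS-bla cells per well in medium with 1% stripped serum and hold 6-6.5 h at 37 C. Step two: add compound and 50 nM agonist for 16 h. Step three: CCF4 loading, fluorescence read.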
# [7] = target: Retinoic acid receptor RXR-alpha (Homo sapiens) (UniProt P19793); assay: qHTS assay for small molecule agonists of retinoid X receptor alpha signaling (AID 588544; calls by dose curve)
# [8] = qHTS assay for small molecule agonists of the antioxidant response element (ARE) signaling pathway (AID 651741; active means well fitted activation curve with a large enough effect in the signal ratio; the % refers to the signal ratio; further: potency means the concentration at half of the fitted maximal effect)
# Summary of the method: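 HepG2 ARE-bla cells plated at 2,000 cells/well and incubated 5 h at 37 C/5% CO2 received 23 nL compound in DMSO. After 16 h at 37 C, LiveBLAzer B/G FRET substrate was applied for 2 h at room temperature and fluorescence read.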
# [9] = Cell Viability - NIH 3T3 (AID 541); conditions: NIH 3T3 cell viability, qHTS; activity change, negative = cytotoxicity: at 92.2 µM (top of the series); further: nearly all actives have a fitted effect of over 25% in size
# Summary of the method: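 AC50 values reflect concentration-dependent loss of intracellular ATP in NIH 3T3 cells after 40 hr treatment in complete culture medium, quantified by luciferase-based luminescence.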
# [10] = Cell Viability - LYMP2-003 (AID 965);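 further: cells exposed to compounds for 24 h before reading; nearly all actives have a fitted effect of over 50% in size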
# Summary of the method: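 Human lymphoblastoid LYMP2-003 cells, 2500/well, exposed to compounds for 24 h at 37 C in complete medium. Viability read as intracellular ATP by CellTiter-Glo luminescence; AC50 from Hill-equation fits of qHTS concentration-response data.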
# [11] = target: Estrogen receptor (Homo sapiens) (UniProt P03372); assay: qHTS assay for small molecule antagonists of estrogen receptor alpha signaling (AID 588513; active means well fitted curve in the direction sought with a large enough effect in the signal ratio, with a control signal flat, not every such curve was filed as active; the % refers to the signal ratio)
# Summary of the method: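 ER-alpha-UAS-bla GripTite HEK 293 cells in 2% charcoal/dextran-treated FBS medium; compounds titrated (1:2, duplicate), then stimulated with 0.5 nM 17-beta-estradiol for 18 h at 37C. CCF4 beta-lactamase fluorescence; Hill-fit IC50 and efficacy.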
# [12] = target: Estrogen receptor (Homo sapiens) (UniProt P03372); assay: qHTS assay for small molecule agonists of estrogen receptor alpha signaling (AID 588514; calls by dose curve; further: nearly all actives have a fitted effect of over 70% in size; further: potency means the concentration at half of the fitted maximal effect)
# Summary of the method: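 Reporter-gene assay. […] controls beta-lactamase in HEK 293 GripTite cells; after 18 hrs with compound, CCF4 substrate is added for 2 hrs and fluorescence is read.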
# [13] = target: Vitamin D3 receptor (Homo sapiens) (UniProt P11473); assay: qHTS assay for small molecule antagonists of vitamin D receptor signaling (AID 588541; calls by dose curve;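 further: receptor activated by calcitriol during compound treatment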)
# Summary of the method: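 VDR-UAS-bla HEK293T cells in 2% charcoal-stripped FBS were stimulated with 1-alpha,25-dihydroxyvitamin D3 (3 nM final) plus compound for 16 h at 37 C. The beta-lactamase CCF4 readout was normalized to 50 nM agonist and DMSO, and Hill fits gave IC50.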
# [14] = Cell Viability - N2a (AID 540); conditions: N2a mouse neuroblastoma cell viability; activity change, negative = cytotoxicity: at 92.2 µM (top of the series); further: nearly all actives have a fitted effect of over 45% in size
# Summary of the method: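 First, 1500 N2a cells per well incubate 5 hr at 37 °C; next, compounds are added and incubated 40 hr at 37 °C; finally CellTiter-Glo is added and luminescence read after 20 min, with AC50 derived by Hill modeling.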
# [15] = Cell Viability - LYMP2-021 (AID 974);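 further: compound exposure lasts 24 hours at 37 °C; nearly all actives have a fitted effect of over 55% in size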; further: potency means the concentration at half of the fitted maximal effect
# Summary of the method: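 Concentration-response cytotoxicity in a human lymphoblastoid line: 24 hr treatment at 37 C in complete culture medium, tetraoctylammonium bromide as positive control, luminescent ATP quantitation as viability measure.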
# [16] = Cell Viability - LYMP2-012 (AID 982);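 further: cellular ATP by luciferase luminescence where a drop means cytotoxicity; cells exposed to compound for one day before reading; nearly all actives have a fitted effect of over 55% in size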; further: potency means the concentration at half of the fitted maximal effect
# [17] = qHTS assay for small molecule agonists of the antioxidant response element (ARE) signaling pathway measured by Nrf2-dependant transcriptional activity - cell viability counter screen (AID 720653; active means well fitted curve in the direction sought with a large enough effect in the repeat runs; an effect the other way counts as inactive or inconclusive; further: potency means the concentration at half of the fitted maximal effect); conditions: ARE-bla HepG2 viability, CellTiter-Glo ATP luminescence, 16 h; max response: stronger effect = lower value
# Summary of the method: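 ARE-bla HepG2 cells treated with compounds for 16 h at 37C; this counter screen measures viability as intracellular ATP by CellTiter-Glo luminescence after 30 min at room temperature.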
# [18] = target: Tumor necrosis factor (Homo sapiens) (UniProt P01375); assay: qHTS assay to identify small molecules that stimulate Tumor Necrosis Factor-alpha (TNF-alpha) secretion (AID 651757; active means well fitted curve in the direction sought with a large enough effect in the signal ratio; the % refers to the signal ratio)
# Summary of the method: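 Secreted TNF-alpha from compound-treated THP-1 cells (17 hrs, 37 C) was quantified with a homogeneous time-resolved fluorescence antibody assay.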
# [19] = target: Bile acid receptor (Homo sapiens) (UniProt Q96RI1); assay: qHTS assay for small molecule antagonists of farnesoid X receptor signaling (AID 588526; calls by dose curve; further: potency means the concentration at half of the fitted maximal effect)
# Summary of the method: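 Antagonist mode: titrated compounds tested against chenodeoxycholic acid stimulation (normalized to 50 uM CDCA and DMSO) in GeneBLAzer HEK293T cells for 16 h. Beta-lactamase read by CCF4 fluorescence; IC50 from Hill fits.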
# [20] = qHTS assay to identify small molecules that stimulate interleukin-8 (IL-8) secretion (AID 651758; active means well fitted activation curve with a large enough effect in the signal ratio; the % refers to the signal ratio; further: potency means the concentration at half of the fitted maximal effect)
# Summary of the method: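 THP-1 cells (2000/well) exposed to compound 16 h at 37 C; secreted IL-8 then detected by HTRF with cryptate- and XL665-labelled anti-IL-8 antibody pair after 1-3 h at room temperature.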
# Chain of Peroxisome proliferator-activated receptor gamma (Homo sapiens) (P37231 whole entry, looked up): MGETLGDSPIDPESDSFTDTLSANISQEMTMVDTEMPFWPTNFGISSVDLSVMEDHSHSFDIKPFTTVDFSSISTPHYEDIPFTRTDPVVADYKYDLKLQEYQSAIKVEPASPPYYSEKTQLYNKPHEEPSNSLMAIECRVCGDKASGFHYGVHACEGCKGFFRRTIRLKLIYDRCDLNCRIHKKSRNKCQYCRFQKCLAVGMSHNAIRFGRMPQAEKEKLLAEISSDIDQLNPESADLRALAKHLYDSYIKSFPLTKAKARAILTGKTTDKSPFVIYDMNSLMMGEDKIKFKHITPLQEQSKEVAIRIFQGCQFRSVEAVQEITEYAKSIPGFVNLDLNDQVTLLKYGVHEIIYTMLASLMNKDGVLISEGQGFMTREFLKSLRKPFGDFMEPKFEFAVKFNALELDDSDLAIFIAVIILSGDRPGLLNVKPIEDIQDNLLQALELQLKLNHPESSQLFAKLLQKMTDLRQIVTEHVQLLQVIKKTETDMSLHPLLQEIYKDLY
# Chain of Retinoic acid receptor RXR-alpha (Homo sapiens) (P19793 whole entry, looked up): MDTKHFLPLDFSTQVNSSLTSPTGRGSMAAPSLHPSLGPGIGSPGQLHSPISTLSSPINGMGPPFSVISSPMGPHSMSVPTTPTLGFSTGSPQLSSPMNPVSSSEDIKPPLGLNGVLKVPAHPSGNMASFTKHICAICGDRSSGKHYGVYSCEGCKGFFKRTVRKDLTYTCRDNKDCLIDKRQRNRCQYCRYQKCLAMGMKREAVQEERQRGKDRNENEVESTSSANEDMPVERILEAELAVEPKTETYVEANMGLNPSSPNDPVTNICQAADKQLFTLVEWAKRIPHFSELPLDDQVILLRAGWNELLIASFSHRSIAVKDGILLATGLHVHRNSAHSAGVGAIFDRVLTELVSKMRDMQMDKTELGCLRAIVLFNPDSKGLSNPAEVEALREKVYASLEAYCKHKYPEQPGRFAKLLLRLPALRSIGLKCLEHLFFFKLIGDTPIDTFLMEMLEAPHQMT
# Chain of Bile acid receptor (Homo sapiens) (Q96RI1 whole entry, looked up): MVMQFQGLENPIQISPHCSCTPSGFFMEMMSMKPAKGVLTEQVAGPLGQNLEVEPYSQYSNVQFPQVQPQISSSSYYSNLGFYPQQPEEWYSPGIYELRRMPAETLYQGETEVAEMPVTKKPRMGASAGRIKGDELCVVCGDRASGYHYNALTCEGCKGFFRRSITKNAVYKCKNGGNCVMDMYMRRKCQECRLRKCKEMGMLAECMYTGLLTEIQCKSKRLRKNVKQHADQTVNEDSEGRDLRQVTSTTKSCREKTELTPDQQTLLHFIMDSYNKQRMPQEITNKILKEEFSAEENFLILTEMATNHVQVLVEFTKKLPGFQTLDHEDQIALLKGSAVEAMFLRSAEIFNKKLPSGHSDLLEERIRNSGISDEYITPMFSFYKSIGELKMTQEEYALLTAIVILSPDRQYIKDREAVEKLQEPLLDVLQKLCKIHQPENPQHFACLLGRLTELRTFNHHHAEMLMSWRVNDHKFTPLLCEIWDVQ
# Chain of Estrogen receptor (Homo sapiens) (P03372 whole entry, looked up): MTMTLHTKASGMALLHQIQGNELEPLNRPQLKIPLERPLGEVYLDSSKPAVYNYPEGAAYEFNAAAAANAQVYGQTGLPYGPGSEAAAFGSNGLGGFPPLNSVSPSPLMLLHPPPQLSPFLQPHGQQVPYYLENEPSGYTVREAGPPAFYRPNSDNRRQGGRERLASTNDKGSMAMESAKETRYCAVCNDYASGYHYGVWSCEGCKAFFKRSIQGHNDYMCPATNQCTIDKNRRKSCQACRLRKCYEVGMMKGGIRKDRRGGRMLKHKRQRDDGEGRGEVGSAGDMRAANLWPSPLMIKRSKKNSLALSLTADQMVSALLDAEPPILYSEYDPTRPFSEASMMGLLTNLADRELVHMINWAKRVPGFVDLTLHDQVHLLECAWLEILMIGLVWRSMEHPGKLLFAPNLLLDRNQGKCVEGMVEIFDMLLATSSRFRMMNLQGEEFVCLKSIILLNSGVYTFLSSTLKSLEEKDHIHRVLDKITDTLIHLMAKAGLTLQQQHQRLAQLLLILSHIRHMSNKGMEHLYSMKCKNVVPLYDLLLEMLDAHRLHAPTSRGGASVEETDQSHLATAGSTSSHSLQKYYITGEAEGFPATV
# Chain of Vitamin D3 receptor (Homo sapiens) (P11473 whole entry, looked up): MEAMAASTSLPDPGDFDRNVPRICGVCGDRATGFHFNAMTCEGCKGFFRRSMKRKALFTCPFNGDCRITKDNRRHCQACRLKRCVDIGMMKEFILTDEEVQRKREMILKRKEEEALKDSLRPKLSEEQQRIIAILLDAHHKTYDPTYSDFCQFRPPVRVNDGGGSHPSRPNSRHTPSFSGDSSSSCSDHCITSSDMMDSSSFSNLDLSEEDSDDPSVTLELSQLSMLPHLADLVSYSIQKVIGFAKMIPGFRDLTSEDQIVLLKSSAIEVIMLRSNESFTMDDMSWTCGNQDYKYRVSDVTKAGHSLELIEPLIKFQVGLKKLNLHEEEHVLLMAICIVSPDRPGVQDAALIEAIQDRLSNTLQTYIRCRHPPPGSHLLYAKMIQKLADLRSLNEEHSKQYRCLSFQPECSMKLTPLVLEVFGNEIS
# Chain of Glucocorticoid receptor (Homo sapiens) (P04150 whole entry, looked up): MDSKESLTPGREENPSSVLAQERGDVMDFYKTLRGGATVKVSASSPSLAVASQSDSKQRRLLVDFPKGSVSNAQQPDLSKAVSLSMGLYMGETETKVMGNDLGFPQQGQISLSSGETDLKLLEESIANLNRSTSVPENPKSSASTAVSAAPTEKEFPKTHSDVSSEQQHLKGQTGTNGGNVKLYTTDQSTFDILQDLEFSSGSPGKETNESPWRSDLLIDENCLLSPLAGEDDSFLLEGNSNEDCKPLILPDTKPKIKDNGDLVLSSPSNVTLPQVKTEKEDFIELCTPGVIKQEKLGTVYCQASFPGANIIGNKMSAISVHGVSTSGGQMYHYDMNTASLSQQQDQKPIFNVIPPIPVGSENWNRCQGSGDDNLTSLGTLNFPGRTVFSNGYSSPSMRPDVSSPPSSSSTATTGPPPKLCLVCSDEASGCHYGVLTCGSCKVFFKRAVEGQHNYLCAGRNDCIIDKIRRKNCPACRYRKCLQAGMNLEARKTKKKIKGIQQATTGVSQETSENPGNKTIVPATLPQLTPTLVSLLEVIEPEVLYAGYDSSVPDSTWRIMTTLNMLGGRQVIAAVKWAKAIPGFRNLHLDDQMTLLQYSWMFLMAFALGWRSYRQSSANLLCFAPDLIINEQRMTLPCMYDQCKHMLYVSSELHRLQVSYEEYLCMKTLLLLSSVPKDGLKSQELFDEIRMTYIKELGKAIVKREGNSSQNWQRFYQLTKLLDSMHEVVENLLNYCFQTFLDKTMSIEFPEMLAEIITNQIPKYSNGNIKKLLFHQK
# Chain of Tumor necrosis factor (Homo sapiens) (P01375 whole entry, looked up): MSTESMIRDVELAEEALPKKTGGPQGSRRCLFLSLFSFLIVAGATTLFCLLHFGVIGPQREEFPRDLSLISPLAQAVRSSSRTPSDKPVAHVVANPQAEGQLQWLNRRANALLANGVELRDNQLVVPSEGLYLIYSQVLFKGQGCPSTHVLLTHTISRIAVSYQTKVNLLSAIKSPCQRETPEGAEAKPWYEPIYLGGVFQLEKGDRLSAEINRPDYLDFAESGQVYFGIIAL
compound,measurement,setting,value
Nc1cc([N+](=O)[O-])ccc1O,Potency,[1],inactive
same,Potency,[2],inactive
same,Potency,[3],inactive
same,max response,[4],32.9% and 36.8%
same,outcome,[5],inactive
same,Potency,[6],inactive
same,Potency,[7],inactive
same,Potency,[8],29.8 µM (active) and 12.2 µM (active)
CC(C)S,"activity change, negative = cytotoxicity",[9],-8.42% (inactive)
same,Potency,[10],inactive
same,outcome,[11],inactive
same,Potency,[12],inactive
same,Potency,[3],inactive
same,max response,[4],-7.04%
same,outcome,[5],inactive
same,Potency,[6],inactive
same,Potency,[13],inactive
C[C@@H]1CC2(OC(O)[C@]3(C)O[C@H]23)O[C@H]2C[C@@]3(C)[C@@H]4CC[C@H]5C(C)(C)C(O[C@@H]6OC[C@@H](O)[C@H](O)[C@H]6O)CC[C@@]56C[C@@]46CC[C@]3(C)[C@@H]12 (stereo partly drawn),Potency,[1],inactive
same,"activity change, negative = cytotoxicity",[14],-12.9% (inactive)
same,Potency,[10],inactive
same,Potency,[15],inactive
same,Potency,[16],50.1 µM (active)
same,Potency,[17],70.8 µM (active)
CCN(CC)c1ccc2c(C)cc(=O)oc2c1,Potency,[15],inactive
same,outcome,[11],inactive
same,Potency,[6],inactive
same,Potency,[8],37.6 µM (active)
same,max response,[17],-2.1% (inactive)
C=C1CC[C@H](O)C/C1=C/C=C1\CCC[C@]2(C)[C@@H]([C@H](C)CCCC(C)C)CC[C@@H]12,Potency,[1],inactive
same,Potency,[15],39.8 µM (active)
same,Potency,[16],50.1 µM (active)
same,Potency,[18],inactive
same,max response,[17],-9.05% (inactive)
Cc1ccc(S(N)(=O)=O)cc1,"activity change, negative = cytotoxicity",[14],-12.6% (inactive)
same,Potency,[2],inactive
same,Potency,[15],inactive
same,Potency,[16],inactive
same,Potency,[19],inactive
same,Potency,[3],inactive
same,max response,[4],10.9% and 2.08%
same,outcome,[5],inactive
same,Potency,[6],inactive
same,Potency,[7],inactive
same,Potency,[8],inactive and 68.6 µM (active)
same,Potency,[20],inactive
Cc1c2ccccc2c(C)c2c1ccc1ccccc12,"activity change, negative = cytotoxicity",[14],-25% (inactive)
same,"activity change, negative = cytotoxicity",[9],-137% (active)
same,Potency,[15],inactive
same,Potency,[16],inactive
same,outcome,[11],inactive
same,Potency,[12],4.47 µM (active) and 15.8 µM (active)
same,Potency,[19],inactive
same,Potency,[8],10.6 µM (active) and 24.3 µM (active)
CCCCCCN,"activity change, negative = cytotoxicity",[14],-7.51% (inactive)
same,"activity change, negative = cytotoxicity",[9],-9.38% (inactive)
same,Potency,[15],inactive
same,outcome,[11],inactive
same,Potency,[12],inactive
same,Potency,[7],inactive
Nc1cnn([C@@H]2O[C@H](CO)[C@@H](O)[C@H]2O)c(=O)n1,Potency,[1],inactive
same,"activity change, negative = cytotoxicity",[9],4.75% (inactive)
same,Potency,[2],inactive
same,Potency,[15],inactive
same,Potency,[16],inactive
same,outcome,[11],inactive
same,Potency,[12],inactive
same,Potency,[19],25.1 µM (active)
same,Potency,[3],inactive
same,outcome,[5],inactive
same,Potency,[13],inactive
same,Potency,[7],inactive
same,Potency,[8],inactive
same,Potency,[18],inactive
same,Potency,[20],75 µM (active)
same,max response,[17],20.2% (inactive)
Nc1ccc(N=Nc2ccccc2)c(N)c1,Potency,[15],inactive
same,outcome,[11],inactive
same,Potency,[12],inactive
same,Potency,[3],inactive
same,outcome,[5],inactive
same,Potency,[6],inactive
same,Potency,[8],42.2 µM (active)
same,max response,[17],-16.9% (inactive)
Cc1ccccc1OCC1CO1 (stereo not drawn),Potency,[1],inactive
same,"activity change, negative = cytotoxicity",[14],-6.29% (inactive)
same,"activity change, negative = cytotoxicity",[9],-29.7% (inactive)
same,Potency,[2],inactive
same,Potency,[10],inactive
same,Potency,[16],inactive
same,outcome,[11],inactive
same,Potency,[12],inactive
same,Potency,[19],inactive
same,Potency,[3],inactive
same,outcome,[5],inactive
same,Potency,[13],inactive
same,Potency,[7],inactive
same,Potency,[8],inactive
same,Potency,[20],inactive
Brc1ccc(-c2ccccc2)cc1,"activity change, negative = cytotoxicity",[9],-9.21% (inactive)
same,Potency,[15],inactive
same,Potency,[16],inactive
same,Potency,[3],inactive
same,Potency,[7],inactive
same,Potency,[8],inactive
C=CC(=O)CC,Potency,[1],inactive
same,"activity change, negative = cytotoxicity",[14],4.36% (inactive)
same,"activity change, negative = cytotoxicity",[9],-11.9% (inactive)
same,Potency,[10],inactive
same,Potency,[16],inactive
same,Potency,[19],inactive
same,outcome,[5],inactive
same,Potency,[13],inactive
same,max response,[17],-0.839% (inactive)
